Rab9 promoter act – qHTS Assay for Rab9 Promoter Activators; Huh7 Rab9 promoter-luciferase reporter, luminescence, 24 h; Potency, µM (series often up to 9.22 µM), inactives show top-dose activation, negative = inhibition, hits mostly activators; 320,000 tested, 2.8% active; AID 485297, 2010; note: % of control where 0% means no effect; nearly all actives have a fitted effect of over 60% in size
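Promoter activation is measured as luciferase luminescence in Huh7 cells stably transfected with a Rab9 promoter–luciferase construct, following 24 h compound exposure at 37 °C and 10 min reagent incubation at ambient temperature.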
ELG1 genotoxic – qHTS screen for small molecules that induce genotoxicity in human embryonic kidney (HEK293T) cells expressing luciferase-tagged ELG1 | HEK293T ELG1-luciferase reporter, luminescence, 16 h | Potency, µM (top dose mostly 46 µM), for the others: at the highest dose activity change, positive = activation, usual class: activators | 330,000 tested, 1.3% active | AID 504466, 2011; note: % of control where 0% means no effect; nearly all actives have a fitted effect of over 60% in size
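After overnight (16 hr) compound treatment at 37 °C, ELG1-luciferase HEK293T cells were lysed with ONE-Glo; luminescence quantified 30 min later at room temperature.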
SMN2 splice up – qHTS Assay for Enhancers of SMN2 Splice Variant Expression; HEK293 SMN2-luciferase splicing reporter, luminescence, 30-36 h; Potency, µM (doses to about 46.1 µM), for the others: at the highest dose activity change, positive = activation, actives largely listed as activators; 210,000 tested, 2.8% active; AID 1458, 2008; note: % of control where 0% means no effect; nearly all actives have a fitted effect of over 55% in size
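HEK293 cells carry an SMN2 […]–luciferase reporter in which exon 7 inclusion puts luciferase in frame. Cells were plated 10-12 h before compound addition, then incubated 30-36 h at 37C. ONE-Glo luminescence was read; sodium butyrate at 4.5 mM final served as control.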
FLuc counter – qHTS profiling assay for firefly luciferase inhibitor/activator using purifed enzyme and Km concentrations of substrates (counterscreen for miR-21 project); Luciferin 4-monooxygenase (Photinus pyralis), P08659; purified FLuc, Km substrates, luminescence inhibition; Potency, µM (top dose mostly 57.5 µM), without a hit: at the highest dose activity change, negative = inhibition, usual class: inhibitors; 360,000 tested, 6.9% active;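 note: plate controls were vehicle for no effect and reference inhibitor for full effect; nearly all actives have a fitted effect of over 55% in size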
Target sequence (P08659 whole entry, looked up): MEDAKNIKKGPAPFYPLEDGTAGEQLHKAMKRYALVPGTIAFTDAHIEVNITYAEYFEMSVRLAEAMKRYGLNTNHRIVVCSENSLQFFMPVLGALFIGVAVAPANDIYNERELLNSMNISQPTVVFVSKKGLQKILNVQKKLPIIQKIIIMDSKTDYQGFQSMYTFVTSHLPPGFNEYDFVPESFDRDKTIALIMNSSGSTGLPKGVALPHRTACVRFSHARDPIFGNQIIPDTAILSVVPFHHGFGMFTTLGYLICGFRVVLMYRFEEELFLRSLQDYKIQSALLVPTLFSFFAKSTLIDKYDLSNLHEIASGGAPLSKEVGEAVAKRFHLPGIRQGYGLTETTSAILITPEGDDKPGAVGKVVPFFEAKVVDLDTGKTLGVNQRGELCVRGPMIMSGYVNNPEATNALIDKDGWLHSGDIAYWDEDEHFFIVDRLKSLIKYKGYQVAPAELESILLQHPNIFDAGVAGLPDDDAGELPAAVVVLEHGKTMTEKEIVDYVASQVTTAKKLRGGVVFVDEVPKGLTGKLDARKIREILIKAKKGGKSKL
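Purified P. pyralis luciferase (10nM final) with 10uM D-luciferin and 10uM ATP (Km levels) in 50mM Tris acetate pH 7.5, 10mM Mg acetate, 0.01% Tween-20, 0.05% BSA; qHTS 6-point titration, ~60 µM downward; luminescence read.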
NPC1 prom act – qHTS Assay for NPC1 Promoter Activators | Huh7 NPC1 promoter luciferase reporter, 24 h | Potency, µM (series often up to 9.22 µM), for inactives: at the top dose activation, actives largely listed as activators | 320,000 tested, 2.4% active; note: % of control where 0% means no effect; nearly all actives have a fitted effect of over 60% in size
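NPC1 promoter–luciferase Huh7 cells; 24 h compound; luminescence.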
Starred values were filed as active, the others as inactive. Only some compounds are listed: those with a hit (about 7.5% of all), similar ones and a draw of the others. Calls come from the whole dose curve; as a rule, active = well fitted curve in the direction sought with a large enough effect; inconclusive = small, poorly fitted or top-dose-only effect, or another doubt; inactive = no such curve, though single readings can be large; an effect the other way counts as inactive or inconclusive. Potency is the fitted concentration of half-maximal effect.

For Cc1ccc(-c2nn(CC(=O)Nc3ccc4c(c3)nc3n4CCOC3)c(=O)c3ccccc23)cc1 the results were Rab9 promoter act 5.4%, ELG1 genotoxic -1.4%, SMN2 splice up -4.9%, FLuc counter -1.3% and NPC1 prom act -1.0%.
Screening CC(C)OC(=O)c1c(NC(=O)c2cccs2)sc2c1CCCC2 returned Rab9 promoter act 5.2%, ELG1 genotoxic -6.7%, SMN2 splice up -4.2%, FLuc counter -1.1% and NPC1 prom act 2.9%.
Screening Cc1cc(S(=O)(=O)N(Cc2cccs2)Cc2ccccc2F)ccc1-n1cnnn1 returned Rab9 promoter act -4.4%, ELG1 genotoxic -1.3%, SMN2 splice up -15.1%, FLuc counter -0.3% and NPC1 prom act -1.0%.
`C(=N\NC1=Nc2cccc3cccc1c23)/c1ccccn1` gave Rab9 promoter act -23.0%, ELG1 genotoxic inconclusive, SMN2 splice up -44.3%, FLuc counter 1.51µM* and NPC1 prom act -34.4%.
For C/C(=N\NC(=O)c1ccccc1O)c1ccc(NC(=O)c2ccccc2)cc1 the results were Rab9 promoter act inconclusive, ELG1 genotoxic 16.6%, FLuc counter 21.3µM* and NPC1 prom act inconclusive.
Screening COc1ccccc1N/N=C/c1c(CO)cnc(C)c1O returned Rab9 promoter act -6.1%, ELG1 genotoxic 8.2%, SMN2 splice up -11.6%, FLuc counter 13.5µM* and NPC1 prom act -2.8%.
For CCNC(=O)CSc1nnc(CN2CCCCCC2=O)n1-c1ccccn1 the results were Rab9 promoter act -0.3%, ELG1 genotoxic 0.3%, SMN2 splice up -3.6%, FLuc counter -0.6% and NPC1 prom act -3.1%.
`CCCCC(=O)Nc1cccc(NC(=O)c2cccc(Br)c2)c1` gave Rab9 promoter act -12.6%, ELG1 genotoxic -12.9%, SMN2 splice up 10.2%, FLuc counter -17.1% and NPC1 prom act -6.6%.
O=C1c2ccccc2S(=O)(=O)N1Cc1ccccc1[N+](=O)[O-] was read as Rab9 promoter act -0.5%, ELG1 genotoxic -0.8%, FLuc counter 0.4% and NPC1 prom act 7.9%.
C[C@@H]1COC(=O)[C@@H](CC(=O)OC(C)(C)C)C/C=C\C[C@@H](CC(=O)N[C@@H](CO)Cc2ccccc2)C(=O)N1 was read as ELG1 genotoxic 1.6%.
`COCCNc1ncnc2c1c(-c1ccccc1)cn2-c1cccc(Cl)c1` gave FLuc counter 0.2%.
For NC(=O)c1ccc(NC(=O)CSc2nnc(C3CCCCC3)n2N)cc1 the results were Rab9 promoter act -2.0%, ELG1 genotoxic 0.0%, FLuc counter 0.0% and NPC1 prom act -0.5%.
`O=C1CCCC/C1=C\Nc1ccc(C(=O)O)c(O)c1` gave Rab9 promoter act inconclusive, ELG1 genotoxic 16.3%, FLuc counter 10.7µM* and NPC1 prom act 29.0%.
Screening Cc1ccc2c(c1)COc1c3ccc(C(=O)N[C@@H](CO)C(C)C)cc3nn1-2 returned Rab9 promoter act 3.55µM*, ELG1 genotoxic inconclusive, FLuc counter 6.75µM* and NPC1 prom act 1.78µM*.
`CC(=O)Nc1nc2cc3c(cc2s1)OCO3` gave Rab9 promoter act 3.98µM*, ELG1 genotoxic inconclusive, SMN2 splice up inconclusive, FLuc counter 19µM* and NPC1 prom act inconclusive.
Screening CSc1ccc(Cl)c(C(=O)Nc2nccs2)c1 returned Rab9 promoter act -1.2%, ELG1 genotoxic -4.7%, FLuc counter -9.9% and NPC1 prom act -0.8%.
Screening CCOC(=O)/C(C#N)=C\c1ccc(CC)s1 returned Rab9 promoter act -10.6%, ELG1 genotoxic inconclusive, SMN2 splice up -8.5%, FLuc counter 10.7µM* and NPC1 prom act 24.7%.
For COc1cccc(/C=N/NC(=O)CN(C)S(=O)(=O)c2ccccc2)c1OC the results were Rab9 promoter act 18.8%, ELG1 genotoxic 7.8%, FLuc counter 21.3µM* and NPC1 prom act 19.5%.
Screening CCOc1ccccc1CNC(=O)c1ccc(Cn2c(SCc3ccccc3)nc3cccnc32)cc1 returned SMN2 splice up -5.7% and FLuc counter 2.69µM*.
OC1(C(F)(F)F)CC(c2ccc3ccccc3c2)=NO1 (stereo not given) was read as Rab9 promoter act -1.7%, ELG1 genotoxic inconclusive, FLuc counter 19µM* and NPC1 prom act 2.8%.
COc1ccc(C(=O)Cn2nnc(-c3ccccc3F)n2)cc1 was read as Rab9 promoter act 27.5%, ELG1 genotoxic 4.4%, FLuc counter 15.1µM* and NPC1 prom act 21.1%.
CN(C)S(=O)(=O)c1ccc(-c2csc(N/N=C/c3ccc(O)cc3)n2)cc1 was read as Rab9 promoter act -34.1%, ELG1 genotoxic inconclusive, FLuc counter 10.7µM* and NPC1 prom act -20.0%.
For O=C(c1cc(-c2ccc3c(c2)OCO3)on1)N1CCOCC1 the results were Rab9 promoter act 0.631µM*, ELG1 genotoxic 0.581µM*, SMN2 splice up 0.501µM*, FLuc counter 1.51µM* and NPC1 prom act 0.398µM*.
`Cc1ccc2[nH]c(=O)c(CN(CCCN(C)C)C(=O)Nc3ccc(Cl)cc3)cc2c1` gave Rab9 promoter act inconclusive, ELG1 genotoxic 13.4%, SMN2 splice up 8.8%, FLuc counter 3.8% and NPC1 prom act -6.7%.
`Cc1cc(/C=N/NC(=O)c2cccc([N+](=O)[O-])c2)c(C)n1-c1ccccc1` gave Rab9 promoter act 20.2%, ELG1 genotoxic inconclusive, SMN2 splice up 27.1%, FLuc counter 1.69µM* and NPC1 prom act -0.5%.
O=C(Nc1ccc(N2CCCC2)c(Cl)c1)c1ccc([N+](=O)[O-])o1 was read as Rab9 promoter act inconclusive, ELG1 genotoxic -17.7%, SMN2 splice up -53.4%, FLuc counter 7.57µM* and NPC1 prom act inconclusive.
C/C(=N\NC(=O)c1cccs1)c1ccc2ccccc2c1 was read as Rab9 promoter act inconclusive, ELG1 genotoxic 8.5%, FLuc counter -16.1% and NPC1 prom act inconclusive.
For COc1ccc2nc(C)cc(N/N=C/c3cccc(OC)c3O)c2c1 the results were Rab9 promoter act -0.2%, ELG1 genotoxic 4.7%, FLuc counter 16.9µM* and NPC1 prom act -3.6%.
Screening Cc1ccc(N/C=C/C(=O)c2ccc(C)cc2)cc1 returned Rab9 promoter act 1.58µM*, ELG1 genotoxic inconclusive, FLuc counter 0.757µM* and NPC1 prom act 1.41µM*.
For CC(C(=O)Nc1ccc2c(c1)OCCO2)N(C)CC(=O)Nc1ccccc1Br (stereo not given) the results were Rab9 promoter act -4.0%, ELG1 genotoxic 0.7%, FLuc counter -0.3% and NPC1 prom act -2.0%.
Screening CCn1c(Cn2nnc(-c3ccccc3)n2)nnc1SCC(=O)Nc1cccc(C(C)=O)c1 returned Rab9 promoter act 7.2%, ELG1 genotoxic -3.6%, SMN2 splice up -6.9%, FLuc counter -2.0% and NPC1 prom act 0.3%.
For CCc1ccc(C(=O)CN2C(=O)C(C)N(c3ccc(C)cc3)C2=O)cc1 (stereo not given) the results were Rab9 promoter act 2.3%, ELG1 genotoxic 2.8%, SMN2 splice up -13.8%, FLuc counter -19.7% and NPC1 prom act -2.2%.

Screening results (PubChem BioAssay)
